Results published in the supplement of paper PMC6555819.

Tests used:
Assay in all cases: PBM binding z-score (relative to random genomic background probes); higher = stronger binding; sequences stand for … in GC…GCGATTGACAGCGTAGAATGAAGG
[1] = test system: FXR:RXRa (NR concentration 270 nM, RXRa partner concentration 90 nM)
Summary of the method: (§1)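 Scanned fluorescence from custom Agilent 4×180K protein-binding microarrays was regression-normalized. Binding z-scores use random background probes as reference. Ligand-free nuclear receptor dimers were incubated on the arrays for 1 h and detected with antibodies against each partner (one per run).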

[2] = test system: LXRa:RXRa (NR concentration 270 nM, RXRa partner concentration 90 nM)
Summary of the method: as §1

[3] = test system: LXRa homodimer (NR concentration 270 nM)
Summary of the method: as §1

[4] = test system: LXRb:RXRa (NR concentration 270 nM, RXRa partner concentration 90 nM)
Summary of the method: as §1

[5] = test system: LXRb homodimer (NR concentration 270 nM)
Summary of the method: as §1

[6] = test system: PPARa:RXRa (NR concentration 270 nM, RXRa partner concentration 90 nM)
Summary of the method: as §1

[7] = test system: PPARg:RXRa (NR concentration 180 nM, RXRa partner concentration 90 nM)
Summary of the method: as §1

[8] = test system: PPARg:RXRa 270nM:90nM, anti-RXR (NR concentration 270 nM, RXRa partner concentration 90 nM)
Summary of the method: as §1

[9] = test system: PPARg:RXRa 30nM:10nM, anti-RXR (NR concentration 30 nM, RXRa partner concentration 10 nM)
Summary of the method: as §1

[10] = test system: PPARg:RXRa 90nM:30nM, anti-RXR (NR concentration 90 nM, RXRa partner concentration 30 nM)
Summary of the method: as §1

Row | Sequence | PBM binding z-score [1] | PBM binding z-score [2] | PBM binding z-score [3] | PBM binding z-score [4] | PBM binding z-score [5] | PBM binding z-score [6] | PBM binding z-score [7] | PBM binding z-score [8] | PBM binding z-score [9] | PBM binding z-score [10]
1 | CCTACTGGGCCAAGGTCGTTGATCAGTCAAAGCA | 0.16 | 0.0412 | -0.352 | 0.25 | -0.992 | 1.56 | 1.7 | 2.33 | 0.177 | 1.6
2 | GATACAGGGTCAGCTAGAGGCCAGAGAATGGAAA | 4.74 | 2.83 | -0.346 | 2.73 | -0.535 | 4.65 | 3.8 | 3.53 | 1.08 | 2.59
3 | GGAACGAGGGCATTAGAGTTGATAGCATGGCGAT | 0.899 | 2.35 | -0.104 | 0.257 | -0.699 | 1.22 | 0.982 | 0.676 | 0.105 | 0.129
4 | AGAACGAGGGCAATGAGTTGATACCACGGGTGGC | 0.296 | 0.211 | -0.493 | -0.174 | -0.279 | 1.36 | 1.5 | 0.94 | -0.0193 | 0.369
5 | TCTACAGGGTCAAAGGCCAGAGTACGAATGTCGA | 7.34 | 4.67 | 0.313 | 4.11 | 0.605 | 5.99 | 7.62 | 7.12 | 5.3 | 6.93
6 | CCAGAGAGGTGAGAAGGTAACTCAGCCTCGATTA | 0.595 | 0.597 | -0.207 | 1.02 | -0.739 | 2.17 | 0.83 | 1.36 | 0.216 | 0.457
7 | GCTAGTTGGTCCGTAAAAGGTCACACACCGGTCG | 3.14 | 4.48 | 3.93 | 3.92 | 0.618 | 4.14 | 1.33 | 3.29 | 0.779 | 2.39
8 | TCTTGTAGATCAAAGGTTAAGTAAGCCGAAGCCT | 2.04 | 2.34 | 0.244 | 2.28 | 0.0721 | 4.84 | 8.98 | 8.32 | 7.35 | 8.69
9 | TCTGCTAGATCAGTTGGTCAGCTAACGAGCTGCC | -2.98 | -0.794 | -1.07 | -0.988 | -0.764 | -0.465 | -0.552 | 0.389 | 1.24 | 0.547
10 | TCTGGTTGGTCAAAGGTCACACACTCGAAATGCG | 6.33 | 5.91 | 4.59 | 5.75 | 2.86 | 6.43 | 10.3 | 9.3 | 8.98 | 10.5
11 | CCTCGGAGGACAGAAGGTCAGAGCTGTCCGCTTT | 1.38 | 1.63 | -0.0944 | 1.03 | -0.587 | 1.84 | -0.203 | 0.708 | -0.69 | -0.00592
12 | CAAACTAGGTCATGAAAGGTCAAAGTCGAATGAC | 7.56 | 8.15 | 8.41 | 7.23 | 2.86 | 6.78 | 9.71 | 8.12 | 6.46 | 8.38
13 | CTCGAAAGGCCGGTTGAGGTGAGTATACGGATAA | -0.00227 | -0.411 | -0.91 | -0.654 | -0.709 | -0.134 | -0.122 | -0.607 | -0.213 | -0.48
14 | ACAGACAGGTGAGTGACGGTAACTCAGCTGGACG | -0.187 | -0.0958 | -0.572 | -0.393 | -0.746 | -0.129 | 0.633 | 0.0382 | -0.358 | -0.388
15 | CAAACTAGGCCACAGAGGTCAAAGTCCGTGCGTA | 5.06 | 5.36 | 5.33 | 5.13 | 0.98 | 5.87 | 7.19 | 6.39 | 4.5 | 5.82
16 | CGTCAAAGTTCAAGTAAGGTAACGTAAAGCACGC | 6.99 | 6.43 | 4.16 | 4.1 | 1.85 | 5.15 | 5.02 | 5.63 | 2.56 | 4.25
17 | AATACCGGGTCATCGTAGGCCAGAGTACGCACAG | 6.17 | 5.51 | 1.68 | 3.93 | 0.968 | 5.4 | 5.83 | 5.07 | 2.01 | 3.89
18 | CCGATTGGGGCAAAGGTTACCATACTCAGTACGA | 1.84 | 1.62 | -0.0955 | 2.33 | -0.878 | 4.89 | 8.96 | 8.43 | 7.85 | 8.46
19 | AATACAGGGTCACTAGGCCAGACTAGGTACGAAT | 6.12 | 5.24 | 0.88 | 3.8 | 0.693 | 5.84 | 7.65 | 6.41 | 3.21 | 5.35
20 | CGTCGAAGGTCAAAGGTCAGTGAAGAGATGACGG | 8.44 | 6.95 | 3.31 | 6.62 | 1.89 | 7.42 | 10.4 | 8.74 | 7.87 | 8.95
21 | CCAACTAGGTCAAGGTCAAAGTCGGTTTGTGCCA | 6.64 | 5.56 | 4.61 | 4.73 | 1.43 | 6.14 | 9.18 | 7.58 | 5.13 | 7.56
22 | TAGCCTAGGTCAGATCGGGCCGGTATACGCTATA | 1.49 | 0.768 | -0.645 | 0.506 | -0.232 | 1.27 | 0.615 | 0.655 | -0.199 | 0.0642
23 | GCTATTAGTTGAAAGGCCAACCGAATGATTCTCG | 0.0459 | 0.417 | 0.216 | 0.305 | -0.435 | 1.3 | 1.43 | 3.21 | 1.27 | 2.6
24 | CAGACTAGGTCAAGGTCAAAGTCGGTTTGTGCCA | 6.13 | 5.42 | 3.5 | 4.36 | 0.864 | 5.62 | 7.72 | 7.03 | 5.17 | 6.78
